This is part of a sample that, as a whole, favours compounds with a hit. Of some 83,000 tested, about 20% had one in any assay.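 Testing used 96-well plates and a 48-hour single-concentration exposure. Example: -40 means 40% of the starting cells died.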 Values without a mark were called inactive. The source made the active and inactive calls. The calls were made as follows: active = growth percent below 10; inactive = the rest.
Key:
Experiment in all cases: NCI-60 one-dose screen, 48 h (100 = growth as untreated, 0 = no growth, -100 = all killed)
Settings in all cases: 10 µM unless noted
SK-MEL-2 melanoma = system: SK-MEL-2 melanoma
EKVX NSCLC = system: EKVX NSCLC
SN12C renal = system: SN12C renal
UO-31 renal = system: UO-31 renal
ACHN renal = system: ACHN renal
CAKI-1 renal = system: CAKI-1 renal
A498 renal = system: A498 renal
CCRF-CEM leukemia = system: CCRF-CEM leukemia
MOLT-4 leukemia = system: MOLT-4 leukemia
TK-10 renal = system: TK-10 renal

Structure (SMILES)	growth (SK-MEL-2 melanoma)	growth (EKVX NSCLC)	growth (SN12C renal)	growth (UO-31 renal)	growth (ACHN renal)	growth (CAKI-1 renal)	growth (A498 renal)	growth (CCRF-CEM leukemia)	growth (MOLT-4 leukemia)	growth (TK-10 renal)
O=C1c2ccccc2C(=O)c2cc(Cn3cc[n+](Cc4ccc5ccccc5c4)c3)ccc21	89.1%	70.9%	74.4%	82.5%	108%	96.5%	98.3%	71%	79.1%	
COc1ccc(/C(C)=C(\c2ccc(Cl)cc2)c2ccc(OCCN3CCCCCC3)cc2)cc1F	74.5%	57.7%	57.4%	32.4%	64.5%	22.6%	77.6%	36.2%	26.6%	
Cc1cnc(Nc2ccc(OCCN3CCCC3)cc2)nc1NCc1ccco1	97.9%	71.5%	68.5%	47.8%	79.4%	62.5%	71.5%	72.7%		
O=C(NC1CCOCC1)c1ccc2c(c1)CN(c1ncc(Cc3cccc(-n4cccn4)c3)s1)CC2	54.9%	53.5%	82.1%	64.4%			46.6%	52.1%	40.3%	81.7%
CCN(CC)CCNc1ccc(C)c2sc3cc(C)ccc3c(=O)c12	55.7%	81.3%	53.8%	41%			84.8%	34%	30.6%	57.9%
O=C1Nc2ccc(Cl)cc2/C1=N/N=C/c1c[nH]c2ccccc12	66.3%	22.6%	80.5%	40.9%	49.8%	28.9%		85.7%	92.1%	
Cc1nc(Nc2ccc(NC(=S)Nc3ccccc3)cc2)nc2nc(SCc3ccccc3)[nH]c(=O)c12	110%	99.2%	93.6%	86%			102%	92.3%	87.4%	199%
Cc1ccc(Nc2ccc(Nc3ccc(C)cc3S(=O)(=O)O)c3c2C(=O)c2ccccc2C3=O)c(S(=O)(=O)O)c1	101%	91.5%	98.5%	78.4%			119%	95.6%	116%	98.3%
O=[N+]([O-])c1ccccc1C(O)Cc1ccc2ccccc2n1 (stereo not given)	108%	83.8%	95.2%	66.6%	85.9%	88%	68%	-50.2% (active)	-6.33% (active)	
COc1cc2c(cc1OC)-c1ccc3cc4c(cc3c1N(CCCN1CCCCC1)C2)OCO4	68.8%	69.4%	30.5%	37.6%			65%	19.6%	6.01% (active)	73.2%
CCO/C=N/C1=C(C#N)C(c2ccc(OC)cc2)c2c(c3ccccc3n(C)c2=O)O1 (stereo not given)	108%	101%	98.9%	72.8%	100%	89.6%	111%	100%	103%	
CCN(CC)CC(=O)Nc1cccc(C(=O)OC(C)C)c1	81.9%	96.4%	107%	89.7%			140%		96.2%	87.5%
Cc1ccc(NSc2ccccc2[N+](=O)[O-])cc1	23.5%	50.1%	40.3%	33.1%	50.4%	34.2%	6.22% (active)	12.4%	29.5%	
C=C1C(=O)O[C@H]2[C@H]1CC/C(C(=O)NCCCCCCCCNC(=O)/C1=C/CC[C@@]3(C)O[C@H]3[C@H]3OC(=O)C(=C)[C@@H]3CC1)=C\CC[C@@]1(C)O[C@@H]21	80.1%	97.2%	76.2%	80.8%			107%	4.79% (active)	15.2%	64.4%
Oc1ccccc1-c1nc2ccccn2c1NCCN1CCOCC1	106%	102%	97.1%	89.9%	95.3%	86.9%	89.5%	94.3%		
CO/C(=C1/NC(=O)C(Cc2ccc(O)c(Br)c2)N(C)C(=O)C(C)NC(=O)CCC/C=C(\C)CCC(C)OC1=O)c1ccccc1 (stereo not given)	-100% (active)	-25.3% (active)	6.56% (active)	-84.9% (active)			-63.7% (active)	0.832% (active)	-12.2% (active)	-83.2% (active)
CCCCNCC(=O)Nc1ccc(C(=O)OCC)cc1	93%	98.3%	104%	91.8%			101%	79.4%	80.7%	96.1%

Structure (SMILES)	growth (SK-MEL-2 melanoma)	growth (EKVX NSCLC)	growth (SN12C renal)	growth (UO-31 renal)	growth (ACHN renal)	growth (CAKI-1 renal)	growth (A498 renal)	growth (CCRF-CEM leukemia)	growth (MOLT-4 leukemia)	growth (TK-10 renal)
OC(CBr)c1ccnc2ccccc12 (stereo not given)	93.3%	103%	99.6%	83.4%			102%	76.8%	93.8%	89.4%
COc1cc2c(cc1OC)-c1ccc3cc4c(cc3c1N(CCCn1ccnc1)C2)OCO4	37.7%	98.2%	18.1%	80.8%			85.2%	1.56% (active)	2.11% (active)	91.3%
C=CCN1C(=O)[C@]2(SC1=S)[C@H](c1cccc(Cl)c1)CN(C)[C@]21C(=O)NC2C=CC(Cl)=C[C@H]21 (stereo not given in full)	44.2%	38.4%	-53.6% (active)	-41.2% (active)			76.8%	4.67% (active)	-17.7% (active)	70.9%
COc1ccc(-c2c(N)n[nH]c2-c2ccccc2O)cc1OC	88.2%	92.4%	104%	62.6%	102%	21.6%	118%	81.8%	97%	
CCOc1ccc(S(=O)(=O)c2ccc(C)cc2)c2c1no[n+]2[O-]	82.5%	83.9%	94.8%	83.3%	85.6%	71.8%	67.2%	75.7%		
CC(C)N(CCOC(=O)Nc1ccccc1Cl)C(C)C	104%	99.7%	99.1%	85.1%			109%	83.7%	88.6%	108%
CC(c1ccc(-n2cccn2)cc1)c1cnc(N2CCc3ccc(C(N)=O)cc3C2)s1 (stereo not given)	51.7%	54.3%	86.9%	51.8%			81%	33.4%	8.64% (active)	68.6%
COc1cc2cc(Oc3ccc(NC(=O)Nc4cc(C(F)(F)F)cc(C(F)(F)F)c4)cc3)c(C)nc2cc1OCCN1CCCCC1	-35.6% (active)	-73.1% (active)	-92.6% (active)	-98.9% (active)	-100% (active)	-76.7% (active)		-26.7% (active)	-44.4% (active)	
CCN(CC)CCCC(C)NCc1ccccc1 (stereo not given)	80.9%	102%	102%	83.5%			105%	120%	110%	83.6%
COc1ccc(-n2nnc(C(=O)NCCc3c[nH]c4ccc(F)cc34)c2C)cc1	91.6%	102%	103%		102%	91.7%	100%	87.9%	87.9%	96.2%
N#Cc1c(NC(=O)c2ccc(Br)cc2)sc2c1CCCC2	37%	37%	45.7%		47.6%	54.3%			32.5%	72.7%
O=C(/C=C/C12c3ccccc3C(c3ccccc31)C1C(=O)N(c3ccc(Cl)cc3)C(=O)C12)c1ccccn1 (stereo not given)	-19.2% (active)	-34.8% (active)	-44.8% (active)		-35.4% (active)	-9.86% (active)			20%	-33.4% (active)
CCCCN1CCN(c2ccc3nc(-c4ccc5nc(-c6ccc(OCC)c(OCC)c6)[nH]c5c4)[nH]c3c2)CC1	13.1%	24.6%	18.8%	74.4%		27.7%		-0.368% (active)	-0.133% (active)	
CCOC(=O)c1ccc(NC(=O)CCCN(CC)CC)cc1	73%	105%	106%	88.7%			118%	106%	95.7%	
CCCCN(CCCC)CCCn1c(=O)c2sc3ncccc3c2n2nnc(-c3ccccc3)c12	107%	-3.24% (active)	99.3%		97%	-87.9% (active)	117%	90.8%	94.5%	118%
C=C1C(=O)O[C@H]2[C@H]1CC/C(Cn1cc(CNCCc3c[nH]c4ccc(Cl)cc34)nn1)=C\CC[C@@]1(C)O[C@@H]21	52.3%	84.1%	58.6%			48.2%	90%	-29.6% (active)	0.755% (active)	0.209% (active)
CN1C(=O)CCC(N2C(=O)c3cccc(NCCOCCOCCNC(=O)c4cc5c(o4)C(=O)c4ccccc4C5=O)c3C2=O)C1=O (stereo not given)	6.39% (active)	9.9% (active)	-86.2% (active)	-52.6% (active)	8.82% (active)	-0.721% (active)		18.4%	11.1%	
